Inconclusive results are not listed. Where a call stands in place of a potency, no number is given. Activity calls are given as the source filed them. The call rests on the fitted dose curve; in most records, active means well fitted inhibition curve with a large enough effect; inconclusive means small, poorly fitted or top-dose-only effect; inactive means no such curve, though single readings can be large or run the other way.
Potency means the concentration at half of the fitted maximal effect.

Chain of RecQ-like DNA helicase BLM (Homo sapiens) (P54132 whole entry, looked up): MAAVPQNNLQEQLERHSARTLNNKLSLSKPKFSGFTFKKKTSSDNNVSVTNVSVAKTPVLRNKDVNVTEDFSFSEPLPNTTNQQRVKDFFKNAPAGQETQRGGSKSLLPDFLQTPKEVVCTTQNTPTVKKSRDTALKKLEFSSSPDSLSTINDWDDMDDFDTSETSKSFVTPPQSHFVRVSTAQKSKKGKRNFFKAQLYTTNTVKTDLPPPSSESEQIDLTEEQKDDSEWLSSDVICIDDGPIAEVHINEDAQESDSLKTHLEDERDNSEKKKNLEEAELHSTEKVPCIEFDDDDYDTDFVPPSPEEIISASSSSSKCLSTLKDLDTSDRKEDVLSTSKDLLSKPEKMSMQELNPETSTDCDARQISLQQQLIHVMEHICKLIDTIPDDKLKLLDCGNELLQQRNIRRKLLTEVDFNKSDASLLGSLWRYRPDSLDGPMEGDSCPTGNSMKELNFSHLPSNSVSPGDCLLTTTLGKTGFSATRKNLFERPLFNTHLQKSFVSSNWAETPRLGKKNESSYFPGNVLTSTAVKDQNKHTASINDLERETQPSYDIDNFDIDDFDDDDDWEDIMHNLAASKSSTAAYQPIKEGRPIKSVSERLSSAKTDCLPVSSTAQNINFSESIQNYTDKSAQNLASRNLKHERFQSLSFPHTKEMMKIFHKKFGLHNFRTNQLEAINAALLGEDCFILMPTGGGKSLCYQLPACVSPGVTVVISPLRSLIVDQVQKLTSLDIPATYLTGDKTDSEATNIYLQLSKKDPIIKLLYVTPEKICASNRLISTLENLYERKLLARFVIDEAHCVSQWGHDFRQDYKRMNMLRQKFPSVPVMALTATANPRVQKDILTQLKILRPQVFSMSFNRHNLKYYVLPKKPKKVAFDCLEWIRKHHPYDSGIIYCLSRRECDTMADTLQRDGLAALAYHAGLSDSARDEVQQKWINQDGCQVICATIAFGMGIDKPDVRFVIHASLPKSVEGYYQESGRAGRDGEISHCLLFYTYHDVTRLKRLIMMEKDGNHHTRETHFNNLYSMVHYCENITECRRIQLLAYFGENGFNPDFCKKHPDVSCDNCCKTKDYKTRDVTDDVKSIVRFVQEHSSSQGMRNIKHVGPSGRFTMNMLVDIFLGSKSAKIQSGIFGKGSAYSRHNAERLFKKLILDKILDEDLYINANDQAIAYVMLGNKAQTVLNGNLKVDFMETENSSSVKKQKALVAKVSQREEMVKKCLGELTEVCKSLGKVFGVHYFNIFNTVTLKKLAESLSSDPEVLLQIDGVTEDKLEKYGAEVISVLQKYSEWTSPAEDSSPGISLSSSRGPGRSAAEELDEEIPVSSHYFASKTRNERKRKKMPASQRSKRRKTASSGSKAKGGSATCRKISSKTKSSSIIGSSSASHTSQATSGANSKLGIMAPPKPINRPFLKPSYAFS

For the assay, the target named is RecQ-like DNA helicase BLM (Homo sapiens) (UniProt P54132). The experiment in a line: qHTS Validation Assay for Inhibitors of Bloom's syndrome helicase (BLM) (AID 2364). The following applies: BLM helicase DNA unwinding, fluorescence, in vitro; series mostly up to 57.1 µM. From the text:
Survival of cells and the faithful propagation of the genome depend on elaborate mechanisms of detecting and repairing DNA damage. Treatment of advanced cancer relies on radiation therapy or chemotherapy, which kill cancer cells by causing extensive DNA damage. It is often found, that cancer cells develop resistance to therapy through enhanced activity of DNA repair functions; this has led to an increased interest in developing drugs that interfere with DNA repair, which could sensitize cancer cells to conventional therapy.
This validation qHTS assay pertains to human BLM, which is important in resolving abnormal DNA structures formed during replication or homologous recombination. Shutting down the expression of BLM leads to chromosomal instability and higher radiation sensitivity in cultured cells.
The validation assay was a fluorescence quenching based kinetic qHTS for BLM Helicase DNA unwinding. The activity was measured as ATP-dependent separation of a 20-bp DNA duplex extended by 30-nt single-stranded tails (forked duplex). The forked DNA substrate was tagged with rhodamine fluorophore (carboxytetramethyl rhodamine, TAMRA) and BHQ-2 (Black Hole Quencher 2) dark quencher. Strand separation results in an increase in the fluorescence of TAMRA (excitation 525 nm, emission 598 nm). This substrate construct operates in a red-shifted region where very few compound library members have been noted to fluoresce (PubChem AIDs 593 and 594). An additional feature of the assay is the inclusion of 2.5 ug/ml poly (dIdC), to reduce interference by compounds such as DNA intercalators, a major source of false inhibitors.
Ian Hickson, University of Oxford
Opher Gileadi, Structural Genomics Consortium, University of Oxford
Screening Center PI: Austin, C.P.
Screening Center: NIH Chemical Genomics Center [NCGC]
Three uL of reaction buffer (25 mM Tris-HCl (pH 8.0), 5 mM NaCl, 2 mM MgCl2, 1mM DTT, 0.01% Tween- 20, and 2.5 ug/ml poly(dI-dC), including enzyme (50 nM BLM), were dispensed into a 1536-well Greiner black assay plate via solenoid-valve based nanoliter dispensers. Compounds (23 nl each in columns 5-48) and control (23 nl each in column 2 as dose-response) were transferred via a Kalypsys pintool equipped with a 1536-pin array. The plates were incubated for 15 min at room temperature, and then 1 ul of substrates (200 nM DNA and 2 mM ATP, final concentrations) was added to start the reaction. The plate was transferred into a ViewLux high-throughput CCD imager where the reaction progress was measured in a discontinuous kinetic mode (two reads spaced 2 hours apart, with intermediate room temperature incubation of the covered assay plate) by using standard red-fluorescence optics (excitation filter 525 nm, emission filter 598 nm). Enzyme-free and vehicle (DMSO) controls were included for signal normalization.
(qHTS replaces the single test concentration by a dilution series.)
Take `N.N.N.N.N.N.N.N.N.N.N.N.N.N.O.O.[Cl-].[Cl-].[Cl-].[Cl-].[Cl-].[Cl-].[Ru].[Ru].[Ru]`: the Potency is 12.6 µM (active).

For the compound `CCCCC#Cc1nc(N)c2ncn([C@@H]3O[C@H](C(=O)NCC)[C@@H](O)[C@H]3O)c2n1`, the Potency result was “inactive”.

On to `NCCCCNS(=O)(=O)c1cccc2c(Cl)cccc12`, for which the Potency entry was “inactive”.

With `CN1C2CCC1CC(NC(=O)c1nn(C)c3ccccc13)C2` (configuration not stated), the Potency entry was “inactive”.

For the compound `CN1C(=O)CCC1c1cccnc1` (configuration not stated), the Potency result was “inactive”.

In the case of `NC(=O)C1=CN(C2OC(COP(=O)(O)OP(=O)(O)OC[C@H]3O[C@@H](n4cnc5c(N)ncnc54)[C@H](OP(=O)(O)O)[C@H]3O)C(O)C2O)C=CC1` (some centres not stated), the Potency entry was “inactive”.

On to `CCn1c(=O)c2[nH]c(-c3ccccc3)nc2n(CC)c1=O`, for which the Potency entry was “inactive”.

Turning to `N=C1Sc2ccccc2C2=NCCCN12`, the Potency entry was “inactive”.

Regarding `C[C@]12CCC(=O)C=C1CC[C@@H]1C2[C@@H](O)C[C@@]2(C)[C@H]1CC[C@]2(O)C(=O)CO` (some centres not stated), the Potency entry is “inactive”.

On to `CC(C)C1NC(=O)[C@H](CCCCN)NC(=O)[C@@H](Cc2c[nH]c3ccccc23)NC(=O)[C@H](Cc2ccc(O)cc2)NC(=O)[C@H](C)N(C)C(=O)[C@H](Cc2ccccc2)NC1=O` (some centres not stated), for which the Potency entry was “inactive”.

`OC[C@H]1O[C@@H](n2cnc3c(Nc4ccccc4)ncnc32)[C@H](O)[C@H]1O`: the Potency result was “inactive”.

Regarding `NC(=NCCC[C@H](N)C(=O)O)NO`, the Potency result was “inactive”.

As for `N[C@H](Cc1ccc(O)c(O)c1)C(=O)O`, the Potency is 28.2 µM (active).

Turning to `CN1CCc2cc(Cl)c(O)cc2C(c2ccccc2)C1` (configuration not stated), the Potency result was “inactive”.

Turning to `CCCNC[C@H](O)COc1ccccc1C(=O)CCc1ccccc1`, the Potency entry is “inactive”.

In the case of `CC(C)CN(C)c1nc(N)c(C(=O)N=C(N)N)nc1Cl`, the Potency result was “inactive”.

Consider `COc1ccc(CCNC[C@@H](O)c2ccc(O)cc2)cc1OC`, for which the Potency entry is “inactive”.

For the compound `N=C(N)SCCc1cccc(CCSC(=N)N)c1`, the Potency entry is “inactive”.

Turning to `CC(=O)O[C@H]1C[C@@H]2CCC3C(CC[C@@]4(C)[C@H]3C[C@H]([N+]3(C)CCCCC3)[C@@H]4OC(C)=O)[C@@]2(C)C[C@@H]1[N+]1(C)CCCCC1` (some centres not stated), the Potency entry is “inactive”.

`Nc1ncnc2c1ncn2[C@@H]1O[C@H](CO)[C@H](O)[C@H]1O`: the Potency entry is “inactive”.

For the compound `C[C@H](Cc1ccccc1)Nc1ncnc2c1ncn2[C@@H]1O[C@H](CO)[C@H](O)[C@H]1O`, the Potency entry is “inactive”.

Consider `CCCC(=O)NCCc1c2n(c3ccc(OC)cc13)Cc1ccccc1-2`, for which the Potency result was “inactive”.

`OC[C@H]1O[C@@H](n2cnc3c(NCCc4ccccc4)ncnc32)[C@H](O)[C@H]1O`: the Potency result is “inactive”.

On to `CC(N)=NCCCC(N)C(=O)O` (configuration not stated), for which the Potency entry is “inactive”.

`COc1cc2c(cc1OC)C(c1ccccc1)CN(C)CC2` (configuration not stated): the Potency entry was “inactive”.

`OC[C@H]1O[C@@H](n2cnc3c(NC4CCCC4)ncnc32)[C@H](O)[C@H]1O`: the Potency result was “inactive”.

`C[C@H]1CC2[C@@H]3CCC4=CC(=O)C=C[C@]4(C)[C@@]3(F)[C@@H](O)C[C@]2(C)[C@@]1(O)C(=O)CO` (some centres not stated): the Potency entry was “inactive”.
